Results as given in PubChem BioAssay (NCI).
This is part of a sample that, as a whole, favours compounds with a hit. Of some 79,000 tested, about 15% had one in any assay. Unmarked numbers belong to inactive results. Calls of active or inactive are those of the source. No stated cut-off is given here; in the data, active means growth inhibition above about 70%; inactive means the rest.

How the values were obtained:
[1] = NCI Yeast Anticancer Drug Screen. Data for the rad50 strain (AID 155);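 further: 0% = growth of vehicle-only cultures of the same strain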; conditions: S. cerevisiae rad50 strain growth inhibition, stronger effect = higher value
In short: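 A DNA repair-deficient yeast mutant serves as the test organism; compound-induced growth inhibition is calculated against vehicle-treated cells.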

[2] = NCI Yeast Anticancer Drug Screen. Data for the mec2-1 strain (AID 157); conditions: S. cerevisiae mec2-1 strain, stronger effect = higher value
In short: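 Readout is yeast growth inhibition, normalised to vehicle-treated controls, in the mec2-1 strain exposed to compound.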

[3] = NCI Yeast Anticancer Drug Screen. Data for the sgs1 mgt1 strain (AID 161);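 further: 0% = growth of cultures given vehicle only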; conditions: S. cerevisiae sgs1 mgt1 strain, stronger effect = higher value
In short: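 Compounds are added to genetically altered yeast, and growth is compared with cultures given vehicle alone to give percent inhibition.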

[4] = NCI Yeast Anticancer Drug Screen. Data for the cln2 rad14 strain (AID 165);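 further: 0% = growth equal to vehicle treated cultures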; conditions: S. cerevisiae cln2 rad14 strain, stronger effect = higher value
In short: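 Relative to vehicle controls, growth inhibition of compound-treated cln2 rad14 yeast was recorded.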

[5] = NCI Yeast Anticancer Drug Screen. Data for the bub3 strain (AID 167); conditions: S. cerevisiae bub3 mutant strain, stronger effect = higher value
In short: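 Inhibition values come from growth of compound-treated mutant yeast normalised to vehicle-treated controls.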

[6] = NCI Yeast Anticancer Drug Screen. Data for the mlh1 rad18 strain (AID 175); conditions: S. cerevisiae mlh1 rad18 strain growth inhibition, stronger effect = higher value
In short: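 Test agents were incubated with a yeast strain of defined genotype (DNA damage repair defect). Inhibition of growth was derived by comparison with vehicle-exposed cultures.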

[7] = at 5.0 µM (retest, dose inferred, filed as 0.5)
[8] = at 50.0 µM (retest, dose inferred, filed as 5.0)

SMILES | growth inhibition [1, 7] | growth inhibition [1, 8] | growth inhibition ([1]; at 50.0 µM) | growth inhibition [2, 7] | growth inhibition [2, 8] | growth inhibition ([2]; at 50.0 µM) | growth inhibition [3, 7] | growth inhibition [3, 8] | growth inhibition ([3]; at 50.0 µM) | growth inhibition [4, 7] | growth inhibition [4, 8] | growth inhibition ([4]; at 50.0 µM) | growth inhibition [5, 7] | growth inhibition [5, 8] | growth inhibition ([5]; at 50.0 µM) | growth inhibition [6, 7] | growth inhibition [6, 8] | growth inhibition ([6]; at 50.0 µM)
O=c1oc(-c2ccc(Cl)c([N+](=O)[O-])c2)ns1 | 1% | 92% (active) | 97.1% (active) | 3% | 93% (active) | 95.3% (active) | 4% | 89% (active) | 97.8% (active) | 4% | 48% | 53.6% | 1% | 91% (active) | 97.2% (active) | 2% | 98% (active) | 91.8% (active)
OC(COc1ccc(Cl)cc1)CN1CCN(c2cccc(Cl)c2)CC1 (configuration not stated) | 20% | 99% (active) | 95.8% (active) | 37% | 100% (active) | 93.9% (active) | 80% (active) | 100% (active) | 98.5% (active) | 20% | 99% (active) | 85.8% (active) | 25% | 98% (active) | 95.5% (active) | 62% | 99% (active) | 96.3% (active)
N#CCc1nc2c(s1)C(=O)c1ccccc1C2=O | 52% | 99% (active) | 71.4% (active) | 48% | 100% (active) | 82.5% (active) | 47% | 100% (active) | 41.8% | 30% | 98% (active) | 35.2% | 55% | 99% (active) | 87.2% (active) | 67% | 99% (active) | 68.7%
COc1ccc(C2c3cc4c(cc3OC(O)C2C)OCO4)cc1 (configuration not stated) | -3% | 69% | 96.8% (active) | -6% | 49% | 93.5% (active) | -2% | 78% (active) | 98.3% (active) | -2% | 42% | 95.3% (active) | -2% | 67% | 97% (active) | -1% | 74% (active) | 97.5% (active)
Cc1ccc(/C=C2\CCCC(CN(C)C)C2=O)cc1 (configuration not stated) | -12% | 95% (active) | 61.5% | -4% | 99% (active) | 62.5% | -16% | 96% (active) | 78.5% (active) | 6% | 97% (active) | 41.4% | -31% | 99% (active) | 49.3% | -13% | 96% (active) | 52.4%
O=C(OCc1ccc2c(c1)OCO2)c1ccc(Cl)cc1 | 19% | 23% | -0.55% | -4% | 68% | -4.55% | 9% | 46% | -6.3% | -43% | -7% | 0.05% | -1% | 61% | 13.9% | 4% | 57% | -19.6%
O=C1C=CC(=O)C(c2ccc(Cl)cc2)=C1 | 45% | 96% (active) | 90.8% (active) | 54% | 97% (active) | 93% (active) | 33% | 99% (active) | 92.8% (active) | 40% | 99% (active) | 91.5% (active) | 44% | 97% (active) | 92% (active) | 32% | 98% (active) | 90.8% (active)
CCCCCCCCCCCCCCN1CCSCC1 | 6% | 18% | 98.5% (active) | 3% | 14% | 96% (active) | 4% | 1% | 99% (active) | 5% | 14% | 98.6% (active) | 9% | 21% | 99% (active) | 5% | 12% | 98.8% (active)
O=C(Nc1cccnc1)c1ccc(CSc2ccc(Cl)cc2)o1 | 56% | 97% (active) | 90.6% (active) | 41% | 98% (active) | 92.3% (active) | 48% | 97% (active) | 93.8% (active) | 40% | 94% (active) | 90.8% (active) | 50% | 63% | 92.2% (active) | 57% | 94% (active) | 92.2% (active)
Cn1c(Sc2ccc(-c3cccnc3)n2C)ccc1-c1cccnc1 | 11% | 91% (active) | 97.8% (active) | -12% | 92% (active) | 98.7% (active) | -7% | 97% (active) | 97.5% (active) | -15% | 77% (active) | 98.1% (active) | -19% | 96% (active) | 97.8% (active) | -5% | 95% (active) | 97.3% (active)
N#Cc1c(Cl)cc(Cl)n2c1nc1ccccc12 | 46% | 97% (active) | 91.2% (active) | 29% | 99% (active) | 94% (active) | 56% | 100% (active) | 93% (active) | 43% | 99% (active) | 91.7% (active) | 56% | 99% (active) | 91.3% (active) | 43% | 97% (active) | 92.3% (active)
O=[N+]([O-])c1ccccc1Oc1ccc([N+](=O)[O-])c(C(F)(F)F)c1 | -4% | 83% (active) | 80.1% (active) | -2% | 74% (active) | 82.7% (active) | 0% | -24% | 92.5% (active) | -8% | 45% | 45.9% | 2% | 92% (active) | 95.3% (active) | -1% | 90% (active) | 92.7% (active)
CN(C)NC(=S)C(F)(F)F | -1% | 87% (active) | 95.5% (active) | 1% | 79% (active) | 56.7% | 0% | 84% (active) | 97.8% (active) | -4% | 85% (active) | 44% | 0% | 85% (active) | 37.6% | -2% | 79% (active) | 77% (active)
CCC(CC)N(CCNc1cc(OC)cc2cccnc12)CC(C)C | 7% | 7% | 60.8% | 1% | 0% | 26% | 4% | 12% | 53.6% | 9% | -6% | 49.5% | 4% | 11% | 57% | 4% | 10% | 67.8%
CCSC(=Nc1nc2ccc(NC(C)=O)cc2s1)SCC | 5% | 96% (active) | 97.2% (active) | -3% | 97% (active) | 98% (active) | -1% | 97% (active) | 98.5% (active) | -3% | 83% (active) | 96.5% (active) | -2% | 94% (active) | 96% (active) | -2% | 96% (active) | 97.5% (active)
Cc1cccc(/C=N\OCCc2ccccc2)n1 | 0% | 85% (active) | -3.05% | -6% | 53% | 80.2% (active) | 1% | 84% (active) | 16.6% | -14% | 21% | -14.1% | 2% | 94% (active) | 47.7% | -2% | 88% (active) | 32.8%
COC12C=CC(CC1)C1=C2C(=O)c2nc(C)c(C)nc2C1=O (configuration not stated) | -1% | 27% | 30.8% | 9% | 20% | 7.5% | -1% | 39% | 33.6% | 21% | 3% | 20.8% | 5% | 8% | 20.8% | 12% | 52% | 34.2%
C=CC(=C)OC | 0% | 14% | 10.4% | -8% | 0% | 20.3% | -2% | 1% | 19.1% | 1% | 8% | 69.9% | 2% | -2% | 39% | 2% | 4% | 7.5%
Cn1c(=O)c2c(nc([N+](=O)[O-])n2C)n(C)c1=O | 2% | 48% | 74.6% (active) | 9% | 39% | 63.8% | 4% | 39% | 76.9% (active) | -2% | 18% | 45.6% | 12% | 75% (active) | 79.3% (active) | 0% | 41% | 68%
